{"source": "ChEMBL document CHEMBL2218924", "about": "“A broad activity screen in support of a chemogenomic map for kinase signalling research and drug discovery” (Biochem J, 2013)", "key": {"[1]": {"target": "T1, Ephrin type-A receptor 3 (Homo sapiens) (UniProt P29320)", "T1 sequence (whole entry)": "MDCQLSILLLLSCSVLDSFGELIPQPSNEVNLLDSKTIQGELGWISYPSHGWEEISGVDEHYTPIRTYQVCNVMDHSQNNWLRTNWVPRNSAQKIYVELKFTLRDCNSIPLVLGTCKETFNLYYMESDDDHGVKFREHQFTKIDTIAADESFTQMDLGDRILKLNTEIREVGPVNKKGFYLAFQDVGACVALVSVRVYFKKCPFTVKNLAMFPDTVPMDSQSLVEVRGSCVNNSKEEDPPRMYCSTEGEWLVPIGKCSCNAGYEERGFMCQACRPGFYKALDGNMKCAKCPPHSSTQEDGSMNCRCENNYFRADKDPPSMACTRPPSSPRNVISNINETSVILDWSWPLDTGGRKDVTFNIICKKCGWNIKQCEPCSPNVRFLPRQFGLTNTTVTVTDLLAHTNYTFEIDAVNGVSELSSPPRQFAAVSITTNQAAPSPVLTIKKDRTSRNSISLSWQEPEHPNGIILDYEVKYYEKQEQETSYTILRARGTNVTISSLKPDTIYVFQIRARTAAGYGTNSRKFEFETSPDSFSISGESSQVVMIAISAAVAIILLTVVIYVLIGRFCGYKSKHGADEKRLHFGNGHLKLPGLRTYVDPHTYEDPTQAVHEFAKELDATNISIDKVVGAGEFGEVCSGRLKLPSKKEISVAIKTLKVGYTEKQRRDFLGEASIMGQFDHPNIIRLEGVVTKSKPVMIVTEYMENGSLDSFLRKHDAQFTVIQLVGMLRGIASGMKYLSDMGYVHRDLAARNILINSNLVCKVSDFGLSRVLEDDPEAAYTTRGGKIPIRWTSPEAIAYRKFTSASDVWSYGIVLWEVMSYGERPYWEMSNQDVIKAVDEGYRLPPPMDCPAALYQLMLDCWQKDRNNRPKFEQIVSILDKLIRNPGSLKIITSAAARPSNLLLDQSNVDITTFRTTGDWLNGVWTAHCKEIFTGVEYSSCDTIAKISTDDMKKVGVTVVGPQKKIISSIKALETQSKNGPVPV", "settings": "at 10 µM; call rule not given here"}, "[2]": {"target": "Ephrin type-A receptor 4 (Homo sapiens) (UniProt P54764)", "sequence (P54764 whole entry)": "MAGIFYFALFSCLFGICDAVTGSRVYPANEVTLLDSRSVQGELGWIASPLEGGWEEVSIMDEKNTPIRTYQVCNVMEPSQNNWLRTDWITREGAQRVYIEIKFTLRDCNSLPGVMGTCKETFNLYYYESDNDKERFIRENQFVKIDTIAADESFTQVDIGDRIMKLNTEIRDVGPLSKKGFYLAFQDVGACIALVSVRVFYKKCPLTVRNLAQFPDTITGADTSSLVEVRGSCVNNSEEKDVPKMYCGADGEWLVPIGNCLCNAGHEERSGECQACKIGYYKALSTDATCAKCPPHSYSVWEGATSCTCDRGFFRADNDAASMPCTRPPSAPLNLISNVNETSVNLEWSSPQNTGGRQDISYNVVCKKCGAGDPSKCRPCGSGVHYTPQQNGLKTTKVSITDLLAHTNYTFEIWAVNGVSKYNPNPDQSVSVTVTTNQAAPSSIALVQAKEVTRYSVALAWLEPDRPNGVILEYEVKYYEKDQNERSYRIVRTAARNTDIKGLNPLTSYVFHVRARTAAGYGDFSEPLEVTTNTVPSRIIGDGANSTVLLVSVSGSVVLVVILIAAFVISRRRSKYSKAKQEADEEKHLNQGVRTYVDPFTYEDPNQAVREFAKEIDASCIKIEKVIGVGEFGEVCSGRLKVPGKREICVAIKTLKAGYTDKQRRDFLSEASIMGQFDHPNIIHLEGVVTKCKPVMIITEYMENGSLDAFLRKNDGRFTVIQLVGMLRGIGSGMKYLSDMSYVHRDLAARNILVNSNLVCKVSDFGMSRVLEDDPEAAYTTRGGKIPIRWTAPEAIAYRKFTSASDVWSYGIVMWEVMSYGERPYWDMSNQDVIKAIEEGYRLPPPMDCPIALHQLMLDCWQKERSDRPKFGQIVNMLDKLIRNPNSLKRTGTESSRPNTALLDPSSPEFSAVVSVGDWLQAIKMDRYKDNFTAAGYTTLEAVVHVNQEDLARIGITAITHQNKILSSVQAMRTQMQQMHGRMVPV", "settings": "at 1 µM"}, "[3]": {"target": "Ephrin type-A receptor 4 (Homo sapiens) (UniProt P54764)", "settings": "at 10 µM"}, "[4]": {"target": "Ephrin type-A receptor 5 (Homo sapiens) (UniProt P54756)", "sequence (P54756 whole entry)": "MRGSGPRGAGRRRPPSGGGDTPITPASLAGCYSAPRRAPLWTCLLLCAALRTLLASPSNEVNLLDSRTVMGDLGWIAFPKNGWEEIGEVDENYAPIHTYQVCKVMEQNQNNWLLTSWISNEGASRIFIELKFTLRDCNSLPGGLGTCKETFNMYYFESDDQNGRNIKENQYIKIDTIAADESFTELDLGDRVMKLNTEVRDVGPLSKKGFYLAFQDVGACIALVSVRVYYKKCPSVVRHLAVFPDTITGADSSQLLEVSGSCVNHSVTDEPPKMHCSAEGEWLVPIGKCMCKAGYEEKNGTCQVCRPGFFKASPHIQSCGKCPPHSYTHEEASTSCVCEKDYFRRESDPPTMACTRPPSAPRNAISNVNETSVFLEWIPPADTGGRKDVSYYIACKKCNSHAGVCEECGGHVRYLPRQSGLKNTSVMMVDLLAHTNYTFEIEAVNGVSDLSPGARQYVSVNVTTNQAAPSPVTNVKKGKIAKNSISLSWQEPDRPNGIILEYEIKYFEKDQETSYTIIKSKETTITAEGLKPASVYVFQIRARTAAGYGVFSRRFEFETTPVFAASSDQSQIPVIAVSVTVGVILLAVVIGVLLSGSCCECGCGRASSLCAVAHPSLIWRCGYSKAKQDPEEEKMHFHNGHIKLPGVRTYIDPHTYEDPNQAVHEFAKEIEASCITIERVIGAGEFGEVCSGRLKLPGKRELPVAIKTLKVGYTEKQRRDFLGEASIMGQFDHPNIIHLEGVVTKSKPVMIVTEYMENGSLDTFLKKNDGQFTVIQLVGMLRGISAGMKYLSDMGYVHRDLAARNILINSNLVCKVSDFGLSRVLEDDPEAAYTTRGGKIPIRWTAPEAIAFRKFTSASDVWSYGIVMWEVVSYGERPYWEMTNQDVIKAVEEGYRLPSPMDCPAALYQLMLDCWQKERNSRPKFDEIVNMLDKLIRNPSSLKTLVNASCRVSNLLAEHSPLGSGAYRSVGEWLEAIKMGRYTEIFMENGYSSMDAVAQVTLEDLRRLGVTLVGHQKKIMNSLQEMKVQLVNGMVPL", "settings": "at 1 µM"}, "[5]": {"target": "Ephrin type-A receptor 5 (Homo sapiens) (UniProt P54756)", "settings": "at 10 µM"}, "[6]": {"target": "Ephrin type-A receptor 7 (Homo sapiens) (UniProt Q15375)", "sequence (Q15375 28-998 limits assumed)": "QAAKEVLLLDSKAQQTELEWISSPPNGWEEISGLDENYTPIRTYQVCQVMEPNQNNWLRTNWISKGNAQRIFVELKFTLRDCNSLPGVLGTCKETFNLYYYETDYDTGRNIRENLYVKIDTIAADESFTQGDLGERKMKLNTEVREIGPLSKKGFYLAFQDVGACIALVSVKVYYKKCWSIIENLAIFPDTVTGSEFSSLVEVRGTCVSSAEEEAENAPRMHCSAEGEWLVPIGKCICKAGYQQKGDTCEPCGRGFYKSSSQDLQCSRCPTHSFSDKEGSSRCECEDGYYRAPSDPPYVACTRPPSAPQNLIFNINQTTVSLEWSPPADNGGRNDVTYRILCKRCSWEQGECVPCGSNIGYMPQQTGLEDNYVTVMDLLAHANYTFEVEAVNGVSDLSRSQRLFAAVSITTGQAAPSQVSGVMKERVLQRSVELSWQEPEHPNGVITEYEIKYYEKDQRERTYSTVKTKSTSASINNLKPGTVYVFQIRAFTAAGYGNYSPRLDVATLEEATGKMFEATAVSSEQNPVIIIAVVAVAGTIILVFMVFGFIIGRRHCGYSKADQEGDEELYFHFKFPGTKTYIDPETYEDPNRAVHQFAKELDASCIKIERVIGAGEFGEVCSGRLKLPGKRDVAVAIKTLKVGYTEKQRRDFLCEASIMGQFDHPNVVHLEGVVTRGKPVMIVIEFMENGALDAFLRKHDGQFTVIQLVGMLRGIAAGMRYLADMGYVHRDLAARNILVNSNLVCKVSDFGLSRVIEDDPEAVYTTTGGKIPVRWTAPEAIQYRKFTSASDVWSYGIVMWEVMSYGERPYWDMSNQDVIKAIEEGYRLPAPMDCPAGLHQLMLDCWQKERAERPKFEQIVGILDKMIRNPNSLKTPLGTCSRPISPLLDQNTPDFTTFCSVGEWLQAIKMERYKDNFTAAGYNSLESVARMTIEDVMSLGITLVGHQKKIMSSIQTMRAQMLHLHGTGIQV", "settings": "at 1 µM"}, "[7]": {"target": "Ephrin type-A receptor 7 (Homo sapiens) (UniProt Q15375)", "settings": "at 10 µM"}, "[8]": {"target": "T2, Ephrin type-A receptor 8 (Homo sapiens) (UniProt P29322)", "T2 sequence (whole entry)": "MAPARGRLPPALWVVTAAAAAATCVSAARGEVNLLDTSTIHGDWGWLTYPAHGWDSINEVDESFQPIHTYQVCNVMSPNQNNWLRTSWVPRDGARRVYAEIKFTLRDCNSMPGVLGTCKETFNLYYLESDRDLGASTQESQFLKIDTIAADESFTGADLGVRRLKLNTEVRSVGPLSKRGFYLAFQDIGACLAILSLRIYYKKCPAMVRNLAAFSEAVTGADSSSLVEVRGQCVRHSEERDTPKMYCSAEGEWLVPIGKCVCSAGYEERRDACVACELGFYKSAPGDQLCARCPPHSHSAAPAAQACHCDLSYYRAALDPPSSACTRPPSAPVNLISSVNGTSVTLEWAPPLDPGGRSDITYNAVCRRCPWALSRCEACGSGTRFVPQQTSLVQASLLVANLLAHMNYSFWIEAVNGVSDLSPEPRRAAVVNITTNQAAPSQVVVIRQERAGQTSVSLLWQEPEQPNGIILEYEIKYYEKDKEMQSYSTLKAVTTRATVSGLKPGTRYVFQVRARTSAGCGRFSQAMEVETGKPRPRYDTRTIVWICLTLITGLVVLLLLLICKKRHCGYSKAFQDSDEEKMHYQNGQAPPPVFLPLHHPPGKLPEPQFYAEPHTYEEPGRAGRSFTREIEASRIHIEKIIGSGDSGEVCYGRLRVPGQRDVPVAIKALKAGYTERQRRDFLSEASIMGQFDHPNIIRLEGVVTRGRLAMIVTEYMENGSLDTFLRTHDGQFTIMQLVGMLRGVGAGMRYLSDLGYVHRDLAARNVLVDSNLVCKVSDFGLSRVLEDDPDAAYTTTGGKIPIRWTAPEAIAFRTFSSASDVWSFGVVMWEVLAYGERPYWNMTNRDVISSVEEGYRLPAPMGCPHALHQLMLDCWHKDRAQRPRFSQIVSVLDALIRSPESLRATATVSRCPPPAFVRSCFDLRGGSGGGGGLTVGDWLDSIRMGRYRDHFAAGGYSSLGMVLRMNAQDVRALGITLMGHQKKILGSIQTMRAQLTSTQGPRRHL", "settings": "at 1 µM"}, "[9]": {"target": "T2, Ephrin type-A receptor 8 (Homo sapiens)", "settings": "at 10 µM"}, "[10]": {"target": "T3, Ephrin type-B receptor 1 (Homo sapiens) (UniProt P54762)", "T3 sequence (whole entry)": "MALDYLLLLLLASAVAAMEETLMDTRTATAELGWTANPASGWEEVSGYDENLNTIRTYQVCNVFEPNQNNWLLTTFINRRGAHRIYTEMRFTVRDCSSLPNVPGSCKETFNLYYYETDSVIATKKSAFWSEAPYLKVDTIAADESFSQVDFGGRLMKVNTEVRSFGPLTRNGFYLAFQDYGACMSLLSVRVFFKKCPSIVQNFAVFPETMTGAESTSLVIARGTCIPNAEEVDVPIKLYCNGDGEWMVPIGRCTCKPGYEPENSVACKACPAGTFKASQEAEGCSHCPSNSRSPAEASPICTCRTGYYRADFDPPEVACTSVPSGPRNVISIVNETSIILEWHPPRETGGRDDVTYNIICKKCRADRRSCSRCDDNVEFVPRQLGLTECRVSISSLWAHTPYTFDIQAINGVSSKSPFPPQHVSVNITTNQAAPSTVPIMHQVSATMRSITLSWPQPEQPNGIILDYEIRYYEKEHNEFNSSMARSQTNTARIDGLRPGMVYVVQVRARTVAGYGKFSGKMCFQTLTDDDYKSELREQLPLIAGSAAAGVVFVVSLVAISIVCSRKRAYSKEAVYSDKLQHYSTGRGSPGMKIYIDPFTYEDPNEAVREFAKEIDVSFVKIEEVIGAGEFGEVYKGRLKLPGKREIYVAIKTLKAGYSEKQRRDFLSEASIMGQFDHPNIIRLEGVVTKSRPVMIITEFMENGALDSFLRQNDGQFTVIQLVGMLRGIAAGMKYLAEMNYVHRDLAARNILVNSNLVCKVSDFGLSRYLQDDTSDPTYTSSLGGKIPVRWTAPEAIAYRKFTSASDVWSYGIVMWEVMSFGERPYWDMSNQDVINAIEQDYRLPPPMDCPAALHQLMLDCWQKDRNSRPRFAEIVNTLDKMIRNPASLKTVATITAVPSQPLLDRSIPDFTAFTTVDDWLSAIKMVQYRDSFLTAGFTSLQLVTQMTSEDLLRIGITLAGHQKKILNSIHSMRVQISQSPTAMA", "settings": "at 1 µM"}, "[11]": {"target": "T3, Ephrin type-B receptor 1 (Homo sapiens)", "settings": "at 10 µM"}, "[12]": {"target": "T4, Ephrin type-B receptor 3 (Homo sapiens) (UniProt P54753)", "T4 sequence (whole entry)": "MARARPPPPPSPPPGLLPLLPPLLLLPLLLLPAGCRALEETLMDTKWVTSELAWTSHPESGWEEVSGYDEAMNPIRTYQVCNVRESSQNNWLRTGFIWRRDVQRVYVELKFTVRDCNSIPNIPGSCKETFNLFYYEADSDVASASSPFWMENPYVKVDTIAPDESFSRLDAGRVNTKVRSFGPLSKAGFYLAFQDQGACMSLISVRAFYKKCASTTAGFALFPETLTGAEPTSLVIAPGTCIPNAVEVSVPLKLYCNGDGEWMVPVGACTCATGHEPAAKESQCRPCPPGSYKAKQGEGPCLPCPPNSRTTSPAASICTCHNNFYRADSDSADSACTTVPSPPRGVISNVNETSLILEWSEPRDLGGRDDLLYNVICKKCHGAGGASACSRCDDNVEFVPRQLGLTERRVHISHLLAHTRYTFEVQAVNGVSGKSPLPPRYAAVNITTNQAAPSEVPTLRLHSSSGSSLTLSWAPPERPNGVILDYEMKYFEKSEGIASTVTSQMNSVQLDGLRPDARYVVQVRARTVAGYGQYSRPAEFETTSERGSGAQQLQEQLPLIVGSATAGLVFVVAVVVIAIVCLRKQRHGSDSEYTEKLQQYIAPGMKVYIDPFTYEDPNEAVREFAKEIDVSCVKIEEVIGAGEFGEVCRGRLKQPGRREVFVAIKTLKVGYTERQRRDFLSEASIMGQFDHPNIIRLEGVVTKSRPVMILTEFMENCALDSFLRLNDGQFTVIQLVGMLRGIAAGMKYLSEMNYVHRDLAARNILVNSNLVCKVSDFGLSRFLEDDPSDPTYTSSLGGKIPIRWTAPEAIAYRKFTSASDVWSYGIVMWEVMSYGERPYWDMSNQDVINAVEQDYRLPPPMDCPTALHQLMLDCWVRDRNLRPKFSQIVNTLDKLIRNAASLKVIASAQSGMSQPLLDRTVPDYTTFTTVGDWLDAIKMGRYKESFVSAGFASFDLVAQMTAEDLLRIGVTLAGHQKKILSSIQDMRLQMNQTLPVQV", "settings": "at 1 µM"}, "[13]": {"target": "T4, Ephrin type-B receptor 3 (Homo sapiens)", "settings": "at 10 µM"}, "[14]": {"target": "T5, Ephrin type-B receptor 4 (Homo sapiens) (UniProt P54760)", "T5 sequence (whole entry)": "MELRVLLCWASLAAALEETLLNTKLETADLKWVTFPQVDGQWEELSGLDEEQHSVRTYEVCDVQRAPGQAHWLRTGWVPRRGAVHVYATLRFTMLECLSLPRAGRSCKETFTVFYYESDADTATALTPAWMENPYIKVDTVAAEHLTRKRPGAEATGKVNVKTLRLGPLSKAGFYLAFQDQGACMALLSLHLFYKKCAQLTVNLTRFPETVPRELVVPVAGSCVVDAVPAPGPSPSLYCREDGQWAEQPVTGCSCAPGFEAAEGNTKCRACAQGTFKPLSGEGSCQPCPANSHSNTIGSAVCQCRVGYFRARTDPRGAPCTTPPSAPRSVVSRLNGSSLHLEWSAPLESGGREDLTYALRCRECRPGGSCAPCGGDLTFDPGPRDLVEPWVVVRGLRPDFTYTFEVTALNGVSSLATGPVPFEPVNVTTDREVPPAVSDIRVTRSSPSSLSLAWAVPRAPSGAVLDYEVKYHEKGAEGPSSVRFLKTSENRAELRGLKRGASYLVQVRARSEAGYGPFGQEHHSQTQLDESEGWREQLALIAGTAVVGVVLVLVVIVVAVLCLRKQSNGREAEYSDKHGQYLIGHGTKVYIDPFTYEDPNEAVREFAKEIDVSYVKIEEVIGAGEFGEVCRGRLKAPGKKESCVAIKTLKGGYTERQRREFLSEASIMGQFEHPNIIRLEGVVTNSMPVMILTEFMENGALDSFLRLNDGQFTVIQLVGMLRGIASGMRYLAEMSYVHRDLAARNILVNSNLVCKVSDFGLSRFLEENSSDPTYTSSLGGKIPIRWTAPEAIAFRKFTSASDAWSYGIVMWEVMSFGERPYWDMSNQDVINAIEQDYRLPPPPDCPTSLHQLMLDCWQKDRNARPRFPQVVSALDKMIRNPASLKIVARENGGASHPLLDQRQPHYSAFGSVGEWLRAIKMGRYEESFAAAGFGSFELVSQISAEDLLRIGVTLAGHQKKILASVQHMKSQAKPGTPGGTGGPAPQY", "settings": "at 1 µM"}, "[15]": {"target": "T5, Ephrin type-B receptor 4 (Homo sapiens)", "settings": "at 10 µM"}, "[16]": {"target": "Receptor tyrosine-protein kinase erbB-4 (Homo sapiens) (UniProt Q15303)", "sequence (Q15303 whole entry)": "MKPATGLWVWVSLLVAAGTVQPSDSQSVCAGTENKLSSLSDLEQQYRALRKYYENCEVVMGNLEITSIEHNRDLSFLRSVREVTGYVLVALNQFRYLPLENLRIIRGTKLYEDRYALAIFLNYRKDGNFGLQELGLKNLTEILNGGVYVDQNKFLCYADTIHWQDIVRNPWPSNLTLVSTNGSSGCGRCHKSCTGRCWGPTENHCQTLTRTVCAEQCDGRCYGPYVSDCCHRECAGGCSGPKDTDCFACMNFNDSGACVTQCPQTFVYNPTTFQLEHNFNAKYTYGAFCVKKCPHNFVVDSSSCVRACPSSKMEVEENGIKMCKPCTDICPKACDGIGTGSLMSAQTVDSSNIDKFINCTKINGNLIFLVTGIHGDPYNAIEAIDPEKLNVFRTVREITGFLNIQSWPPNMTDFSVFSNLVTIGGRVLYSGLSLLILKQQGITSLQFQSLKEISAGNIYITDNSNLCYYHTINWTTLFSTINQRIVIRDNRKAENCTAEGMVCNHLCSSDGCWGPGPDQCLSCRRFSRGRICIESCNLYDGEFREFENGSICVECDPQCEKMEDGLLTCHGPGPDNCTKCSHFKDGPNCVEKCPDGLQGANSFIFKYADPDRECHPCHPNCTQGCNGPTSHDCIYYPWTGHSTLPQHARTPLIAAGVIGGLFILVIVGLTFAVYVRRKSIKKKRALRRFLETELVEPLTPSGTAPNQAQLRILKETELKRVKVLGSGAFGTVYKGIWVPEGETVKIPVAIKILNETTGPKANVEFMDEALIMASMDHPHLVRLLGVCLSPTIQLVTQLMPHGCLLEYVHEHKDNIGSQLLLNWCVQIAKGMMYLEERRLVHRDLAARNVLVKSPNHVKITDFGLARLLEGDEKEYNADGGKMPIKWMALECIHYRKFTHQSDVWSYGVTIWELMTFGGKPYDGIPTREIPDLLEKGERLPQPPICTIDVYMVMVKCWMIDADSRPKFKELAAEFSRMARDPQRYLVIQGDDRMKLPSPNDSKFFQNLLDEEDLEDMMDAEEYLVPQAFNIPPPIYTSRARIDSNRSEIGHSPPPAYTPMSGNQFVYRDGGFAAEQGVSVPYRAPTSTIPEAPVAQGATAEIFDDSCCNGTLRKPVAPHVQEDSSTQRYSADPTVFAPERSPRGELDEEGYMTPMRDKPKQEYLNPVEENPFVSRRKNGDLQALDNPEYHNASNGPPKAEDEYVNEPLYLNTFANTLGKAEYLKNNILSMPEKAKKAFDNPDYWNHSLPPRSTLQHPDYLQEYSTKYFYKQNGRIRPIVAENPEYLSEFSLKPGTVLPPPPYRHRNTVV", "settings": "at 1 µM"}, "[17]": {"target": "Receptor tyrosine-protein kinase erbB-4 (Homo sapiens) (UniProt Q15303)", "settings": "at 10 µM"}, "[18]": {"target": "Focal adhesion kinase 1 (Homo sapiens) (UniProt Q05397)", "settings": "at 1 µM"}}, "data": [{"smiles": "O=c1c2ccccc2[nH]c(=S)n1CCN1CCC(=C(c2ccc(F)cc2)c2ccc(F)cc2)CC1", "values": [{"measurement": "residual activity", "setting": "[1]", "result": 96, "unit": "%"}, {"measurement": "residual activity", "setting": "[2]", "result": 112, "unit": "%"}, {"measurement": "residual activity", "setting": "[3]", "result": 100, "unit": "%"}, {"measurement": "residual activity", "setting": "[4]", "result": 110, "unit": "%"}, {"measurement": "residual activity", "setting": "[5]", "result": 92, "unit": "%"}, {"measurement": "residual activity", "setting": "[6]", "result": 106, "unit": "%"}, {"measurement": "residual activity", "setting": "[7]", "result": 92, "unit": "%"}, {"measurement": "residual activity", "setting": "[8]", "result": 115, "unit": "%"}, {"measurement": "residual activity", "setting": "[9]", "result": 111, "unit": "%"}, {"measurement": "residual activity", "setting": "[10]", "result": 90, "unit": "%"}, {"measurement": "residual activity", "setting": "[11]", "result": 90, "unit": "%"}, {"measurement": "residual activity", "setting": "[12]", "result": "112% (inactive)"}, {"measurement": "residual activity", "setting": "[13]", "result": 107, "unit": "%"}, {"measurement": "residual activity", "setting": "[14]", "result": 99, "unit": "%"}, {"measurement": "residual activity", "setting": "[15]", "result": 121, "unit": "%"}, {"measurement": "residual activity", "setting": "[16]", "result": 102, "unit": "%"}, {"measurement": "residual activity", "setting": "[17]", "result": 66, "unit": "%"}, {"measurement": "residual activity", "setting": "[18]", "result": 135, "unit": "%"}]}]}
